Screens (PubChem BioAssay)
POLK inh – inhibitors of human DNA polymerase kappa | Q9UBT6 | purified Pol kappa, fluorescent DNA synthesis assay, 10 min | Potency, µM (top dose mostly 107 µM), for the others: at the top dose activity, negative = inhibition, most hits filed as inhibitors | actives 0.53% (n = 400,000); further: potency means the concentration at half of the fitted maximal effect; on the % scale 0 is the no-effect control and ±100 the full control effect
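Kinetic fluorescence readout at 0 and 10 min followed reaction start with substrate at 50 nM final. Beforehand, enzyme (10 nM Pol kappa) stood 15 min with compound at room temperature; buffer-only wells were negative controls.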
POLI inh – DNA polymerase iota (human) inhibition. actives 1% (n = 390,000). AID 588590. Q9UNA4. Potency, µM (doses to about 115 µM), for the others: at the top dose activity, negative = inhibition, usual class: inhibitors. Pol iota fluorescent replication assay, 10 min; further: potency means the concentration at half of the fitted maximal effect
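Pol iota at 10 nM preincubated 15 min with compounds at room temperature; reaction started with fluorescent substrate, 50 nM final. Fluorescence read kinetically at 0 and 10 min; buffer-only wells as negative control.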
PI4K2A block – inhibitors of human PI4K2A; purified PI4K2A, ADP-Glo luminescence, 1 h; stronger effect = lower value; AID 1346378; activity change, negative = inhibition, % at 76.9 µM; Q9BTU6; actives 0.13% (n = 420,000); in the data active means activity change below about -50%; inconclusive means mostly about -30% to -49%;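 further: -100% = wells without enzyme as full effect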
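PI4K2A activity was measured by ADP-Glo luminescence: enzyme (4 ug/mL stock) and phosphatidylinositol (1.2 mM stock) in Tris pH 7.5/MgCl2/EGTA/Triton X-100 buffer were reacted with ATP (300 microM stock) for one hour at ambient temperature.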
Pol beta inh – inhibitors of human DNA polymerase beta | Potency, µM (titrated, usually from 114 µM), without a hit: at the highest dose activity change, negative = inhibition, hits mostly inhibitors | actives 1.3% (n = 340,000) | AID 485314 | P06746 | Pol beta primer extension/strand displacement, fluorescence kinetic; further: potency means the concentration at half of the fitted maximal effect; on the % scale 0 is the no-effect control and ±100 the full control effect
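Preincubation: enzyme (10 nM) with compound, 15 min, RT. Reaction: substrate added to 50 nM final. Reads: 0 and 10 min. Analysis: normalized, Hill fit.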
PI5P4Ka inh – inhibitors of human PI5P4K alpha; P48426; actives 1.2% (n = 330,000); PI5P4Kalpha enzyme, ADP-Glo luminescence, 60 min; stronger effect = lower value; max response, %; active means max response of -50% or lower; inconclusive means between -30% and -50%; inactive means -30% or higher; further: value at the top dose of about 77 µM; on the % scale 0 is the no-effect control and ±100 the full control effect
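Compounds were pin-transferred onto PI5P4Kalpha and substrate in HEPES pH 7.4 buffer with EGTA, CHAPS and 5% DMSO. ATP (5 microM final) started the reaction, which ran 60 minutes at room temperature before ADP-Glo detection.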
POLH inh – DNA polymerase eta (human) inhibition. Q9Y253. recombinant Pol eta, fluorescent DNA replication assay. Potency, µM (top dose mostly 114 µM), without a hit: at the top dose activity change, negative = inhibition, most hits filed as inhibitors. actives 1.2% (n = 390,000). AID 588591; further: potency means the concentration at half of the fitted maximal effect; on the % scale 0 is the no-effect control and ±100 the full control effect
Target sequence (Q9Y253 whole entry, looked up): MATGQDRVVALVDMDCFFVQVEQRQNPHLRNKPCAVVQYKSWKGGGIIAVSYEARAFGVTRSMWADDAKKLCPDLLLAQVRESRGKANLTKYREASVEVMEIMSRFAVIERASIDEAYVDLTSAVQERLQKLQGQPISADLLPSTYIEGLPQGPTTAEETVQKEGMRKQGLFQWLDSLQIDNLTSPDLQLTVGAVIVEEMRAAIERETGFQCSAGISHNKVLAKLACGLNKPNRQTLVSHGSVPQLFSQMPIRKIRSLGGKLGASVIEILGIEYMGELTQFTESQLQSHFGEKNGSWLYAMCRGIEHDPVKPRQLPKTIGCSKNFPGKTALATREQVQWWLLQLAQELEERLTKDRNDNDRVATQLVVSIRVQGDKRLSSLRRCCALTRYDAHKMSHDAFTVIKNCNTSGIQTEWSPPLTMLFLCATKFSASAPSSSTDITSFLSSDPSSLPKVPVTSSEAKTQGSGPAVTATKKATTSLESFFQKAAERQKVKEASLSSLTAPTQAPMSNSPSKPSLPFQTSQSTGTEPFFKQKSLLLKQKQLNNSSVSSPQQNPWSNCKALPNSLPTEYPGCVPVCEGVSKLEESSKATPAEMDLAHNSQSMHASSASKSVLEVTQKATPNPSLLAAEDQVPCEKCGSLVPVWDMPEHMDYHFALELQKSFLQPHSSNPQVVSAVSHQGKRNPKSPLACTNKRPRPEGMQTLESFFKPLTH
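Fluorescent replication assay: 50 nM final substrate added after a 15 min room-temperature compound preincubation with 10 nM enzyme. Signal taken at 0 min and again at 10 min.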
The depositor's hits bear a star; ? = inconclusive; · = not tested or not shown; [ ] = dose if it differs, or a comment. This is a sample that favours compounds with a hit; in the whole collection about 2.8% have one here. Unless noted, the call rests on the fitted dose curve; in most records, active means well fitted inhibition curve with a large enough effect; inconclusive means small, poorly fitted or top-dose-only effect, or another doubt; inactive means no such curve, though single readings can be large or run the other way.

SMILES | POLK inh | POLI inh | PI4K2A block | Pol beta inh | PI5P4Ka inh | POLH inh
COc1ccc(OC)c(S(=O)(=O)Nc2ccc(O)c(Sc3ncn[nH]3)c2)c1 | -25% | ? | 6 | 79µM* | · | ?
CCOC(=O)C1CCCN(S(=O)(=O)c2csc(C(N)=O)c2)C1 (stereo not drawn) | -30% | 2% | 3 | 6% | · | -9%
Cc1cccc(C)c1NC(=O)CSCC(=O)c1ccc(O)c(O)c1 | -40% | 20µM* | -21 | -26% | -5 | ?
Cc1nc(N2CCOCC2)c2c(C(=O)NCCc3ccccc3)c(C)oc2n1 | -6% | -8% | 2 | -3% | · | -10%
CCc1ccc(S(=O)(=O)c2nnn3c2nc(Nc2ccc(NC(C)=O)cc2)c2sccc23)cc1 | -20% | 79µM* | -1 | -5% | · | ?
CCCOc1ccc(C(=O)Nc2cc3nn(-c4ccc(CC)cc4)nc3cc2C)cc1 | -9% | 10% | 1 | 2% | · | -15%
Cc1ccc(Nc2n[nH]c(=S)s2)c(C)c1 | · | · | 0 | · | -88* | 0%
Cc1ccc(/C=C2\SC(=S)N(CC3CCCO3)C2=O)o1 (stereo not drawn) | ? | ? | -6 | 20µM* | ? | ?
O=S(=O)(c1ccc(Cl)cc1)N1CCCC(c2nc(-c3ccc(F)cc3)no2)C1 (stereo not drawn) | 8% | 8% | 2 | · | 20 | -16%
COc1ccc(-c2nc3ccccc3s2)cc1NC(=O)c1ccc(F)cc1 | 0% | 3% | 2 | 22% | · | -13%
COC(=O)C1=C[C@@H](C(=O)OC)C2C3=C(C(=O)[C@@]2(C)NC(=O)c2ccccc2)[C@H](C)n2c(=O)n(-c4ccccc4)c(=O)n2[C@@H]3C1 (stereo partly drawn) | 2% | -15% | · | · | · | ·
Cc1ccc(CC2S/C(=C(/C#N)C(=O)NCc3ccco3)N(c3ccccc3)C2=O)cc1 (stereo not drawn) | -7% | 11% | 1 | 13% | · | -7%
Cn1nnnc1SCC(=O)N1N=C(c2ccc(Cl)cc2)CC1c1ccco1 (stereo not drawn) | -5% | 18% | 2 | · | 1 | -18%
Cc1ccc(-n2c(O)c(/C=N/NC(=O)C3COc4ccccc4O3)c3ccccc3c2=O)cc1 (stereo not drawn) | -9% | 6% | 2 | -13% | ? | ?
COc1ccccc1-n1c(SCC(=O)Nc2ccccc2C)nc(O)cc1=O | -19% | 56µM* | 7 | 1% | · | -9%
Cc1ccc(/C=N\NC(=O)CN2CCN(S(=O)(=O)c3ccc(Br)cc3)CC2)s1 | · | · | -5 | · | · | ·
CCN(CCCCCCN)c1ccc2c(=O)[nH][nH]c(=O)c2c1 | -5% | 46% | -6 | -27% | 0 | 79µM*
CCN(CC)c1ccc(/C=C2\C(=O)N(c3nnc(C)c(=O)[nH]3)N=C2C)cc1 | -4% | 3.2µM* | -13 | 39% | -12 | ?
NC(=O)c1cccc2c1C(=O)N(C1CCCCC1)C2 | ? | ? | -2 | ? | -27 | 50µM*
CCOC1CCCC(n2cnc3c(=S)nc[nH]c32)O1 (stereo not drawn) | -12% | ? | -10 | · | -5 | 18µM*
CCCCCCn1c(=O)[nH]c2nc3cc(N)ccc3nc2c1=O | -16% | 27% | -4 | 10µM* | ? | -23%
O=C(O)c1cc(-c2ccc(/C=N/N3C(=O)C4C5C=CC(CC5)C4C3=O)o2)ccc1Cl (stereo not drawn) | -18% | 7% | -4 | -22% | 1 | 50µM*
Cc1ccc([N+](=O)[O-])cc1-c1ccc(/C=C(\C#N)c2[nH]nc(N)c2C#N)o1 | ? | 56µM* | 4 | 6.3µM* | -55* | ?
N#Cc1c(-c2cccnc2)c2c([nH]c1=O)-c1ccccc1OC2 | -2% | 14% | -4 | 2% | -59* | -11%
C=CCN1C(=O)[C@@H](CC(=O)NCCc2ccccc2OC)[C@]2(C(=O)OC)CCCCC=C12 | · | · | -5 | · | · | ·
SMILES | POLK inh | POLI inh | PI4K2A block | Pol beta inh | PI5P4Ka inh | POLH inh
CCC[C@H]1[C@@H](NC(=O)c2cccnc2)CC[C@@]23CCCN2C(=O)CCC[C@@H]13 | · | · | -1 | · | · | ·
Oc1ccc(/C=N/NC(=S)N/N=C/c2ccc(O)cc2)cc1 | 0% | ? | -3 | 2% | -51* | -10%
COC(=O)c1ccc(Cn2nnc3sc4c(c3c2=O)CCCC4)cc1 | -6% | -8% | 2 | ? | · | ·
CC(C)CN1CC2(CCN(C(=O)c3csnn3)CC2)C1 | -9%[60.1 µM] | · | · | · | · | ·
COc1ccc(/C=N/NC(=O)c2cc(-c3ccc4c(c3)OCO4)n[nH]2)cc1OC | ? | ? | -10 | 4.5µM* | -3 | ?
Nc1ccc(C=O)cc1 | 9% | -6% | · | · | · | ·
CCOc1ccc(CCNC(=O)C2=C(C)C(=O)OC23CCCCC3)cc1 | -11% | -20% | 3 | 28% | · | ·
CCCC1CCC2(CC1)CCC2OC(=S)Nc1ccccc1Br (stereo not drawn) | · | · | -6 | · | · | ·
CCCCCCNC(=O)N[C@@H](C(=O)NCCC[C@H]1CN2C(=NC[C@@H]2Cc2ccccc2)N1CCc1cccc(OC)c1)C(C)C | -7% | 25µM* | -16 | 12% | -83* | -2%
C/C=C(\C)C(=O)OC1CC(C)(C)C[C@H]2C3=CC[C@@H]4[C@@]5(C)CCC(O[C@@H]6O[C@@H](C(=O)O)[C@@H](O)C(O[C@@H]7OC[C@H](O)[C@@H](O)[C@@H]7O[C@@H]7OC(CO)C(O)[C@@H](O)[C@@H]7O)C6O[C@@H]6OC(CO)C(O)C(O)C6O)[C@@](C)(CO)[C@@H]5CC[C@]4(C)[C@]3(C)CC(O)[C@@]12CO (stereo partly drawn) | -22% | 13µM* | -8 | · | ? | ?
O=C(NCCCc1ccccc1)O[C@@H]1CC[C@@]23CCCN2C(=O)CCC[C@H]3C1 | · | · | 4 | · | · | ·
CCn1c(C(=O)N2CCCC(C(=O)N3CCN(c4cc(C)ccc4C)CC3)C2)cc2sccc21 (stereo not drawn) | -5% | -2% | 0 | 3% | · | -22%
CC(C)(CCc1ccccn1)C(=O)CCCc1ccccn1 | 4% | 12% | 1 | · | 1 | -23%
C[n+]1cccc(Br)c1 | 8% | 20% | · | · | · | ·
COc1ccccc1N1C(=O)C=C(Sc2nc(C)cc(C)n2)C1=O | -12% | -17% | 4 | -2% | -57* | -6%
CCN(CC)c1ccccc1/C=C/[n+]1ccc(CCCCI)c2ccccc21 | 50µM* | ? | · | · | · | ·
COC(=O)CC1C(C)(C)C(=O)C2CC3=C(CC[C@]4(C)C3=CC(=O)OC4c3ccoc3)[C@@]1(C)C2=O (stereo partly drawn) | -7%[60.1 µM] | · | · | · | · | ·
COC(=O)c1cc(Cl)ccc1NS(=O)(=O)C(F)(F)F | · | · | 0 | · | · | ·
COc1cccc2c(=O)c3cccc(N)c3[nH]c12 | -12% | -12% | -19 | 25µM* | -26 | ?
O=C(O)c1ccc(N2Cc3ccccc3C2)cc1O | ? | ? | -5 | 45µM* | · | 5.6µM*
